# Data as given in publication PMC7819943, “Rice protein-binding microarrays: a tool to detect cis-acting elements near promoter regions in rice”.
# Whole data set: some 39,000 sequences, median “fluorescence intensity (a.u.)” near 4,300, cut for the highest 2% near 39,000. The list comes from a sample in which the highest values are over-represented; it also holds similar and randomly drawn sequences.
# Biological target: T1, OsSMF1 (Oryza sativa, UniProt Q6ZLB0 1-436)
# T1 sequence: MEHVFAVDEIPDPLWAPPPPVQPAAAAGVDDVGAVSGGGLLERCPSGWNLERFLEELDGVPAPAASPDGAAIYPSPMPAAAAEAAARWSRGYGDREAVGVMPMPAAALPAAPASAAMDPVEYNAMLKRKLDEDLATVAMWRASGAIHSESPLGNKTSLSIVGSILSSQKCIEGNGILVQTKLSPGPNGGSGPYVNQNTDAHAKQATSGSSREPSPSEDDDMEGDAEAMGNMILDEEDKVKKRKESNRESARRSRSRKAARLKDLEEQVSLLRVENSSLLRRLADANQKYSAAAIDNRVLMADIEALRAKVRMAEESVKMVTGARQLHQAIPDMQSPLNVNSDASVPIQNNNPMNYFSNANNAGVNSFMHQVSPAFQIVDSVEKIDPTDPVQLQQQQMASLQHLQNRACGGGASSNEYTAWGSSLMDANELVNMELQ
# Test: protein-binding microarray (RPBM); PBS, 2% BSA, 51.3 ng/ul salmon testes DNA, 50 uM zinc acetate, 200 nM TF, 25 C, 1 h; high values mean tight binding
# Conditions: protein: recombinant; tags: N-terminal polyhistidine and DsRed monomer fusion (pET32a); chain copies: 2; label: CyDye5-dUTP incorporated in the synthesized complementary strand; 3' TTTTT single-stranded linker to array surface; dsDNA, one strand shown
# Summary of the method: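 Transcription factors were made in E. coli BL21-CodonPlus as N-terminal fusions to a polyhistidine tag and DsRed, then purified on Ni–NTA. After primer extension with Cy5-dUTP and blocking with 2% BSA, a custom Agilent array was exposed for 1 h at 25 °C to 200 nM protein in PBS, 2% BSA, salmon testes DNA and 50 µM zinc acetate. Washed arrays were scanned on an Axon 4000B, and the binding signal is per-feature fluorescence intensity in arbitrary units.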
row,Sequence,binding signal
1,GTTGTCAAATGAGTCAATTAGATATTTCCAACCCACACTACGGAGTCACCTAGTGCAG,4900 fluorescence intensity (a.u.)
2,TCCCGCTCACCACCACGCCACGTCACCGATCCGCGCAACCCGGAGTCACCTAGTGCAG,22400 fluorescence intensity (a.u.)
3,ACACATTCCATATCCTTGGACTAATTCACGAGACGAATCTCGGAGTCACCTAGTGCAG,40900 fluorescence intensity (a.u.)
4,GAAAATTTGAGCAAAATTTAGTTGAATTTGAACAAATATTCGGAGTCACCTAGTGCAG,6670 fluorescence intensity (a.u.)
5,AAGCTGTTTCACAAGGCAGTTTTGCATACGTGGCGGGCTGCGGAGTCACCTAGTGCAG,21500 fluorescence intensity (a.u.)
6,AAAGTCCGCTCGTGTTATTGGTAATTGAACTACTAAGCTACGGAGTCACCTAGTGCAG,41300 fluorescence intensity (a.u.)
7,TTCCAACCCGCCCCGTGTGCTGACGTGGCAGCCATGTTGGCGGAGTCACCTAGTGCAG,19300 fluorescence intensity (a.u.)
8,TGTATTTTCTGACGTTGGTAGCACGGTAGCACCCGATATTCGGAGTCACCTAGTGCAG,4250 fluorescence intensity (a.u.)
9,AACTTTTAATGATGTTCAACATGGGAAAATATGTGGTGGACGGAGTCACCTAGTGCAG,8320 fluorescence intensity (a.u.)
10,TCTTACAGCGCGCGTGTTCGTTCGAACGATTCTCTTCTTCCGGAGTCACCTAGTGCAG,51900 fluorescence intensity (a.u.)
11,TTCTTCTTCTATTCCACGTCCACGTGTATGGCCAGGAGTTCGGAGTCACCTAGTGCAG,16100 fluorescence intensity (a.u.)
12,TGCTATGCTATGGCAAGAACATCTTGAGCCATGACATCATCGGAGTCACCTAGTGCAG,4390 fluorescence intensity (a.u.)
13,CTTACCATCTCCCCAAGCGGGAGAGTGGACGTCATAATTTCGGAGTCACCTAGTGCAG,45700 fluorescence intensity (a.u.)
14,GTCGTGTCGGCTGCCGATTACACTATCGGCAGTGCAGCCGCGGAGTCACCTAGTGCAG,4270 fluorescence intensity (a.u.)
15,GATTGAATCATATCGTATCCTTTGAAATTCCTATGGAATGCGGAGTCACCTAGTGCAG,4120 fluorescence intensity (a.u.)
16,CTTGAAGGAAAACAAGTATAAGGTTCATCCTCATCATCACCGGAGTCACCTAGTGCAG,3270 fluorescence intensity (a.u.)
17,AACATAATGTTTTAACTTAAACCTTAATAATGAAATTTCTCGGAGTCACCTAGTGCAG,3670 fluorescence intensity (a.u.)
18,CGAAGACTAAGTCAACACCACCACGTAGTCGCCACATCAGCGGAGTCACCTAGTGCAG,8880 fluorescence intensity (a.u.)
19,GCACAGGCTTGACACCAGTCGAGCCGAGCCGAAACCCCGTCGGAGTCACCTAGTGCAG,3270 fluorescence intensity (a.u.)
20,ACCACACACACACTGACACTGTGACACAACACAACACGGCCGGAGTCACCTAGTGCAG,6920 fluorescence intensity (a.u.)
21,GGTGGGGACCACCAGGACGGACGTGTAGGGCCTCCTGAAGCGGAGTCACCTAGTGCAG,4270 fluorescence intensity (a.u.)

row,Sequence,binding signal
1,TAGCAGGTTTCCTGCCAACTTGGCACACTTGCTTCGTGGTCGGAGTCACCTAGTGCAG,3620 fluorescence intensity (a.u.)
2,ACACGGCCTATAAATATCTAACCATCCTTTGCCTGTCGAGCGGAGTCACCTAGTGCAG,4970 fluorescence intensity (a.u.)
3,GAGAGAGTGTAGGTTGCCGATGACGTTCCAAATATTGATCCGGAGTCACCTAGTGCAG,4490 fluorescence intensity (a.u.)
4,TGCAGGGGCGCAGCACGGGAGGGTGCTTGACGCATACAAGCGGAGTCACCTAGTGCAG,4030 fluorescence intensity (a.u.)
5,GGTCCCTCAGCGGTTTTGGCTGACGTGGCGCATACGTGGCCGGAGTCACCTAGTGCAG,51700 fluorescence intensity (a.u.)
6,CCCACCCCGCGTGCAGCTTAGGCGAACCCTCCTCCCTCCGCGGAGTCACCTAGTGCAG,3660 fluorescence intensity (a.u.)
7,AGACTGAAAGAGAGAGGAAGGAAGAGAGATGACGTGGCATCGGAGTCACCTAGTGCAG,35800 fluorescence intensity (a.u.)
8,CAGTTAACCACCTAACTGATCAAACTCATTCATGTCACTCCGGAGTCACCTAGTGCAG,5110 fluorescence intensity (a.u.)
9,GCAGTATATGTGTGTGTGCTTTCTTTTGGGATAGAGTCTGCGGAGTCACCTAGTGCAG,3460 fluorescence intensity (a.u.)
10,CGGAGACGGGAGGCGAGGCGAGCGGCGCCGCGGAACGGGACGGAGTCACCTAGTGCAG,18600 fluorescence intensity (a.u.)
11,TCTGGACCACATAAACGAGAGAGAGAGAGAAGTCCAAGCCCGGAGTCACCTAGTGCAG,47900 fluorescence intensity (a.u.)
12,TGCCCGGCTCGGCTACCCCGTCGCCACCGCCGTTCGTTTCCGGAGTCACCTAGTGCAG,3190 fluorescence intensity (a.u.)
13,GCAGCCATTTACGCTTTCCACGTCAGTGCATGATGGAGTACGGAGTCACCTAGTGCAG,16800 fluorescence intensity (a.u.)
14,AACTCCTCGCCACCACGCCGCTTTATTCTCTAAGAACCCCCGGAGTCACCTAGTGCAG,40700 fluorescence intensity (a.u.)
15,CTTGCATTCCTTTTCTTCTCCTGAACTATATAAACACACTCGGAGTCACCTAGTGCAG,3290 fluorescence intensity (a.u.)
16,GGGGTGAGGTGAGGTTACCACGTCGGCGACGGTGAGGAAGCGGAGTCACCTAGTGCAG,6110 fluorescence intensity (a.u.)
17,TTGTGTGCATTTCGGCATTTGGCTACAAGATTCTTGCAGTCGGAGTCACCTAGTGCAG,39600 fluorescence intensity (a.u.)
18,GACTCCCGCGTGCTCGCCGCGCCGCCCACCGTCACCGCCTCGGAGTCACCTAGTGCAG,3230 fluorescence intensity (a.u.)
19,ATATACTATTCTCATCTGTCATACACACATCACATCTTGACGGAGTCACCTAGTGCAG,25700 fluorescence intensity (a.u.)
20,CAAGTGATAATCTATACCTAGTTGATGATGCCAATATCATCGGAGTCACCTAGTGCAG,4340 fluorescence intensity (a.u.)
21,TGATTGTTTAACCAAAATATATGCAATTGACTAAGCAAAACGGAGTCACCTAGTGCAG,3220 fluorescence intensity (a.u.)

row,Sequence,binding signal
1,ATAACCTAATATAAAGTTCGCTCATATGAAAATTTAAACTCGGAGTCACCTAGTGCAG,51600 fluorescence intensity (a.u.)
2,CGAGACTGACAAGGCATTCCAGACACTTAAACAAGCACTGCGGAGTCACCTAGTGCAG,3350 fluorescence intensity (a.u.)
3,TCATCATCAAGACTGAGTCACTGACACGTGTGCACCTATGCGGAGTCACCTAGTGCAG,27900 fluorescence intensity (a.u.)
4,GTCGCGCGCTTGGTGGCTTGCAAGAACCAGCTCCACCGCGCGGAGTCACCTAGTGCAG,3300 fluorescence intensity (a.u.)
5,GAATAATTTATTAAATAATTTATAAATCCTGAAACGAAAACGGAGTCACCTAGTGCAG,3520 fluorescence intensity (a.u.)
6,CAAATTTTAATCCTAGAAAAGCTTATATTTGAAGGAGAAGCGGAGTCACCTAGTGCAG,31100 fluorescence intensity (a.u.)
7,TTTTGCTTAGCTGTTCTGTAATTGTCGATTTGAATTGGATCGGAGTCACCTAGTGCAG,3500 fluorescence intensity (a.u.)
8,TGGCTTCACTTGCAACGGTACAAGAACCACCATCACTTCCCGGAGTCACCTAGTGCAG,40100 fluorescence intensity (a.u.)
9,GTTCAGCTATCAAAGTCCCTGAATAGTTTAGATTTACATTCGGAGTCACCTAGTGCAG,14100 fluorescence intensity (a.u.)
10,GTTCCCTTTGTATTTCACACCTTGAGATGGTGACTGATCCCGGAGTCACCTAGTGCAG,3940 fluorescence intensity (a.u.)
11,TTTTCATTTTAGTGCCACGTAAGCACCACATCGATGCCACCGGAGTCACCTAGTGCAG,41200 fluorescence intensity (a.u.)
12,CATGGTAGAAAATTAGATTATGGTGCATTTGCTGCAAATGCGGAGTCACCTAGTGCAG,3860 fluorescence intensity (a.u.)
13,AATGGACCACCGTTAGTCCACCAGTCAGCCAACCAATGGCCGGAGTCACCTAGTGCAG,3360 fluorescence intensity (a.u.)
14,ATATTCATATGACATGACACGTAAATGTCACGTAGGATATCGGAGTCACCTAGTGCAG,3700 fluorescence intensity (a.u.)
15,CTTGCACAAGTACAGTACGTGTACATGCATGTATGCTACCCGGAGTCACCTAGTGCAG,5700 fluorescence intensity (a.u.)
16,CCTTCTTAACAGTCTGTGAAGCTCTGCCATCTCACCGTCTCGGAGTCACCTAGTGCAG,3820 fluorescence intensity (a.u.)
17,TTGGGCGAGGTAGAGGCGGCGCCGGTGTCATCACCGTCGTCGGAGTCACCTAGTGCAG,5140 fluorescence intensity (a.u.)
18,AAATCTCTCTCCACCCTTTCAGCGCGCCACGTGTCCCACACGGAGTCACCTAGTGCAG,18900 fluorescence intensity (a.u.)
19,TTAGTATTTAAAATTTAAAAGCAAAGTCATTCTCCTTCTACGGAGTCACCTAGTGCAG,8610 fluorescence intensity (a.u.)
